Measurements taken from PubChem BioAssay AID463173 (ICCB-Longwood Screening Facility, Harvard Medical School, 2010).
In all, about 52,000 compounds went through this assay and about 4,300 (8.3%) were called active. This is one part of a sample in which actives are shown more often than they occur. Cut-off read from the data, not from the text of the source: active = survival mostly below about 52% (no sharp cut-off); inactive = mostly above about 56%.

Test system: DeltatarO mutant
Experiment: S. aureus survival, RN4220 and DeltatarO strains – OD600, teichoic acid synthesis inhibitors, primary screen (AID 463173)
Settings: S. aureus RN4220 wild type/DeltatarO growth, OD600, 18 h, active compounds read low, screened at 18.75 µg/mL (by protocol)

Compound	survival
COc1ccc(CNC(=O)CCc2nc(-c3ccc(OC)cc3)no2)cc1	96% (inactive)
CCOC(=O)c1ccc(Nc2cc(-c3ccccc3)nc(C)n2)cc1	50% (inactive)
COc1ccc([N+](=O)[O-])cc1NC(c1nnc(-c2ccccc2)o1)c1ccccc1F (centres undefined)	83% (inactive)
COc1ccc2oc(-c3ccc(C)c(NC(=O)CSc4ccc(Cl)cc4)c3)nc2c1	51% (active)
Cc1ccc([N+](=O)[O-])c(Oc2ncnc3c2oc2ccccc23)c1	101% (inactive)
O=C(Nc1cc(Cl)cc(Cl)c1)c1ccc(F)c(S(=O)(=O)N2CCCC2)c1	78% (inactive)
Cc1ccccc1OCCSc1nc2ccc(NC(=O)c3cccc(F)c3)cc2s1	100% (inactive)
COc1ccc(CCNC(=O)CCc2c(C)nc3c(c(C)nn3-c3ccc(C)c(C)c3)c2C)cc1OC	57% (inactive)
N#C/C(=C/c1ccc(-c2ccc(S(N)(=O)=O)cc2)o1)C(=O)Nc1cc(Cl)ccc1Cl	46% (inactive)
Cc1ccc2onc(CC(=O)N3CCN(c4cccc(C)c4C)CC3)c2c1	39% (active)
Cc1cccc(-c2nc3nc(C)cc(N4CCN(c5ccccc5)CC4)n3n2)c1	60% (inactive)
COc1ccccc1N1CCN(C(=O)Cn2ncc3c2-c2cc(C)ccc2OC3)CC1	58% (inactive)
Cc1ccc(C)c(NC(=O)CSc2nc3c([nH]c4ccccc43)c(=O)n2-c2ccc(F)cc2)c1	32% (active)
CCCNc1c2c(nc3ccccc13)CC(C)(C)CC2=O	66% (inactive)
CCC1CN(C(=O)NCc2ccc(F)cc2)c2cc(C)ccc2O1 (centres undefined)	52% (inactive)
Cc1c(-c2nsc(NC(=O)c3ccc(Cl)cc3)n2)nnn1-c1ccc(C(C)C)cc1	66% (inactive)
O=C(NCC1CCCO1)C1CC(c2ccccc2O)=NO1 (centres undefined)	91% (inactive)
Cc1cccc(NC(=O)CSc2nc3c(c(=O)[nH]2)CN(Cc2ccc4c(c2)OCO4)CC3)c1C	78% (inactive)
CCCNC(=O)CSc1cn(CC(=O)N2CCCCCC2)c2ccccc12	84% (inactive)
CCSc1oc(-c2ccco2)nc1S(=O)(=O)c1ccc(Br)cc1	54% (inactive)
COc1ccc(-c2nnn3c2nc(NCc2ccccc2)c2ccccc23)cc1	89% (inactive)
CCC(C(=O)N1CCN(c2ccc(OC)cc2)CC1)n1nc(C)n2c(cc3occc32)c1=O (centres undefined)	117% (inactive)
O=C(CN(c1ccc2c(c1)OCCO2)S(=O)(=O)c1ccccc1)NCc1ccco1	85% (inactive)
CCN(c1ccccc1)S(=O)(=O)c1nnc(NC(=O)c2ccccc2OC)s1	47% (inactive)
O=c1oc2ccccc2cc1-c1cn2cc(Cc3ccccc3F)sc2n1	49% (active)
CCOc1ccc(-c2nc(Cn3c(=O)cc(-c4ccccc4)c4c(C)nn(C)c43)c(C)o2)cc1	128% (inactive)
O=C(Nc1ccccc1F)c1oc2ccccc2c1NC(=O)c1c(F)cccc1F	26% (active)

Compound	survival
Cc1cc(C)cc(NC(=O)c2cc(S(=O)(=O)NCCC3=CCCCC3)ccc2F)c1	67% (inactive)
COc1ccc(NC(=O)Cn2c(=O)n(Cc3nc(-c4ccccc4)no3)c(=O)c3cc4c(cc32)OCO4)c(OC)c1	94% (inactive)
Oc1c(C(c2ccccc2)N2CCOCC2)sc2nc(-c3ccco3)nn12 (centres undefined)	69% (inactive)
CCOC(=O)c1ccc(NC(=O)CS(=O)(=O)Cc2nc(-c3ccc(C)cc3)oc2C)cc1	95% (inactive)
CCCCNc1nc2c(-c3cccc(Br)c3)nnn2c2ccccc12	101% (inactive)
Cc1ccc(-n2nc(CO)c(C(=O)NCc3cccnc3)n2)cc1	90% (inactive)
COc1cc2[nH]c(=O)n(CCCCCC(=O)N3CCN(c4ccc(Cl)cc4)CC3)c(=O)c2cc1OC	67% (inactive)
COc1ccc(CNC(=O)C(CCSC)NS(=O)(=O)c2ccc3c(c2)oc(=O)n3C)cc1 (centres undefined)	69% (inactive)
CC(C)OCCCNC(=O)c1ccc2c(c1)N(Cc1c(F)cccc1Cl)C(=O)c1ccccc1S2	76% (inactive)
O=C(c1ccc(CS(=O)c2ccccc2Cl)o1)N1CCN(c2cccc(Cl)c2)CC1 (centres undefined)	51% (active)
Clc1cccc(N2CCN(c3ncnc4c3nc3n4CCCCC3)CC2)c1	11% (active)
Cc1ccc2onc(CNC(=O)Nc3cc(F)ccc3F)c2c1	49% (inactive)
Cc1ccc2oc(=O)n(CCNC(=O)Nc3ccccc3C)c2c1	109% (inactive)
O=C(CSc1nnc(-c2ccccc2)o1)c1cccc([N+](=O)[O-])c1	135% (inactive)
CCCc1nnc(NC(=O)c2cc(=O)c3cc(Cl)ccc3o2)s1	43% (active)
Cc1ccc(NC(=O)Cn2nc3c(cc2=O)CCCC3)cc1Cl	93% (inactive)
CC(Oc1ccc(F)cc1)C(=O)Nc1cc(-c2ccc(F)c(F)c2)no1 (centres undefined)	59% (inactive)
Cc1oc(CC(C)C)cc1C(=O)O	104% (inactive)
Cc1nn(CCC(=O)Nc2cccc(C#N)c2)c(C)c1S(=O)(=O)N1CCC(C)CC1	89% (inactive)
CCOc1ccc(NC(=O)Cn2c(=O)n(CCCCC(=O)NCc3ccc4c(c3)OCO4)c(=O)c3ccccc32)cc1	85% (inactive)
Cc1nc2nc(C(F)(F)F)[nH]c2cc1Br	4% (active)
O=C(NCCCO)C(=O)NCC(c1ccc2c(c1)OCO2)N1CCOCC1 (centres undefined)	37% (active)
Cc1cc(NC(=O)CCS(=O)(=O)c2cc(Br)cc3c2N(C(=O)C2CC2)CC3)ccc1Br	83% (inactive)
CCC(C)OC(=O)/C(C#N)=C\c1ccc(-c2cccc(C(F)(F)F)c2)o1 (centres undefined)	64% (inactive)
COc1ccc(-c2nc3cc(NC(=O)c4cc5ccccc5o4)ccc3o2)cc1	62% (inactive)
Cc1cccc(Cn2c(=O)n(CCc3ccccc3)c(=O)c3c(C)c(C)sc32)c1	111% (inactive)
CC(=O)Nc1ccc(OC(=O)c2ccco2)cc1	71% (inactive)
